Assay outcomes deposited in PubChem BioAssay by several laboratories.
CYP2C9 activ = human CYP2C9 activators, primary screen, biochemical, luminescence; Cytochrome P450 2C9 (Homo sapiens), P11712; recombinant CYP2C9, luciferin-H conversion; stronger effect = higher value; factor 1 = untreated enzyme, 0 = blocked; activation factor at 5 µM; 96,000 compounds, 1.4% hits;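 active = activation factor of 2 or more for CYP2C9 at a 5 µM dose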;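 note: 0 = sulfaphenazole-blocked wells and 1 = vehicle-only wells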
Target sequence (P11712 whole entry, looked up): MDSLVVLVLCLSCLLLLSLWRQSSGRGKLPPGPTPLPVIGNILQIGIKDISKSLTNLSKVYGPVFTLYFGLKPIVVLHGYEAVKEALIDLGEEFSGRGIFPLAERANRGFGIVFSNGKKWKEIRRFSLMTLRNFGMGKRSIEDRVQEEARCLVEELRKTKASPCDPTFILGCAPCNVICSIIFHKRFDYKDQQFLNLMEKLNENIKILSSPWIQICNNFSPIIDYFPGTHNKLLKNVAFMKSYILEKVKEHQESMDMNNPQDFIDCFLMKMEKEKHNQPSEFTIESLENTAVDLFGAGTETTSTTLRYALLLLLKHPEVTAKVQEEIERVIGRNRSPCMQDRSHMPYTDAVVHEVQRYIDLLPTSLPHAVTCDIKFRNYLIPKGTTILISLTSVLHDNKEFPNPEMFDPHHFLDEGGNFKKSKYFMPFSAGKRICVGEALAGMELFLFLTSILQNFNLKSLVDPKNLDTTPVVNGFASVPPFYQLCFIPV
PostGolgi ctrl = growth inhibition of yeast control strain, primary screen, counter-screen for post-Golgi transport modulator project. efflux-deficient yeast background strain, growth absorbance A615, 16 h. inhibition, % at 10 µM. 98,000 compounds, 5% hits. AID 738, 2007
CYP2C9 inhib = blockers of cytochrome P450 2C9 activity – biochemical, luminescence, ADME assay, primary screen. AID 777, 2007. 96,000 compounds, 20% hits. CYP2C9 Supersomes, luciferin-H conversion. inhibition, % at 5 µM;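 active = blocking of liver enzyme CYP2C9 beyond about 50% at 5 µM, limit read from the data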
CYP2C19 inhib = blockers of cytochrome P450 2C19 activity – biochemical, luminescence, ADME assay, primary screen; CYP2C19 Supersomes, luciferin-H EGE luminescence, 30 min; AID 778, 2007; 96,000 compounds, 21% hits; inhibition, % at 5 µM;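 active = CYP2C19 inhibition above a set limit at 5 µM in the primary screen, cut at about 50% in these data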;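 note: plate controls were negative control wells for no effect and 2.5 mM tranylcypromine positive control for full effect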
PostGolgi yeast = phenotypic screen on post-Golgi transport, primary screen. 98,000 compounds, 0.9% hits. inhibition, % at 10 µM. post-Golgi transport phenotypic cell assay. AID 739, 2007;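 note: yeast cells grown in 1536-well plates; yeast grown about 18 h at 30C before absorbance read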
CYP2C19 activ = human CYP2C19 activators, primary screen, biochemical, luminescence. Cytochrome P450 2C19 (Homo sapiens), P33261. recombinant CYP2C19, luciferin-H EGE luminescence; stronger effect = higher value; 0 = fully inhibited enzyme, 1 = untreated enzyme. activation factor at 5 µM. 96,000 tested, under 10 active. AID 1025, 2008;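 active = activation factor of at least 2 at 5 µM in the primary screen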;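 note: 0 = wells with 2.5 mM tranylcypromine and 1 = vehicle-only wells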
* marks the source's active call; other numbers are inactive results; · = not tested or not shown. Only some compounds are listed: those with a hit (about 32% of all), similar ones and a draw of the others. Cut-off read from the data, not from the text of the source, unless noted: active = inhibition above about 30%; inactive = the rest.

SMILES | CYP2C9 activ | PostGolgi ctrl | CYP2C9 inhib | CYP2C19 inhib | PostGolgi yeast | CYP2C19 activ
COc1ccc(NCc2nnc(SCC(=O)N3CCCc4ccccc43)o2)cc1 | 0.4 | 0 | 60* | 40 | 5 | 0.6
O=C(/C=C/c1ccc2ccccc2c1)c1ccoc1 | 0.7 | 17 | 34 | 58* | 9 | 0.4
Cn1c(=O)c2c(nc(N3CCc4ccccc4C3)n2Cc2ccc(Br)cc2)n(C)c1=O | 0.8 | 27 | 19 | 9 | -5 | 0.9
COc1ccc2c(c1OC)CN(C)CCc1cc3c(cc1C(O)C2)OCO3 (stereo unspecified) | 1.2 | 10 | -23 | 80* | 5 | 0.2
Cc1cc(/N=C/C=C2\N(C)c3ccccc3C2(C)C)n(CCC#N)n1 | 0.6 | 6 | 41 | 55* | -2 | 0.4
Cc1cc2ccccc2n2c(SCC(=O)NCc3cccs3)nnc12 | 1.5 | -12 | -52 | 64* | -4 | 0.4
CCOP(=O)(OCC)C(C#N)=C1SCN(c2ccc(Cl)cc2)CS1 | 0.4 | 9 | 61* | 32 | 13 | 0.7
COc1ccc(NC2c3ccccc3C(=O)N2c2cccnc2)cc1Cl (stereo unspecified) | 0.4 | 1 | 58* | 81* | 3 | 0.2
Cc1ccc(N(CN2CCCC2=O)C(=O)c2ccc(OC(C)C)cc2)cc1 | 0.9 | 32* | 13 | 34 | -1 | 0.7
COC(=O)C1=C(C)NC(=O)CC1c1cc(Br)ccc1F (stereo unspecified) | 0.7 | 10 | 32 | 27 | -4 | 0.7
O=C(c1ccc(-n2cccc2)cc1)N1CCN(Cc2ccccc2)CC1 | 1 | 1 | 5 | 14 | -10 | 0.9
O=C(CSc1nnc(-c2cccs2)o1)N1CCCCC1 | 1.1 | 6 | -7 | 6 | 0 | 0.9
COc1ccc(C(=O)CSc2nnc(Cc3ccccc3)o2)cc1 | 1.4 | 23 | -41 | 2 | -3 | 1
O=C(CS(=O)CC(=O)N(CC(=O)NC1CCCC1)c1ccc2c(c1)OCCO2)Nc1ccc(F)cc1 (stereo unspecified) | 1 | -4 | 3 | 11 | 13 | 0.9
CC(C)Oc1cccc(C(=O)O)c1 | 0.9 | -3 | 6 | 1 | -3 | 1
CCOc1ccc(C)cc1S(=O)(=O)n1ccc(C)n1 | 2.3* | 11 | -130 | 46 | -5 | 0.5
O=C(O)C1CCCCC1C(=O)NC1CCCCC1 (stereo unspecified) | 1.2 | 8 | -16 | -20 | -4 | 1.2
CCCn1c(SCC(=O)OCc2ccccc2)nc2c1c(=O)n(C)c(=O)n2C | 0.7 | 2 | 26 | -1 | -13 | 1
Cc1cc2c(ncn2Cc2ccccc2)c(NS(C)(=O)=O)c1C | 0.6 | -1 | 35 | 54* | 13 | 0.5
Cc1occc1C(=O)Nc1ccc(Br)cc1F | 0.8 | 7 | 24 | 50* | 5 | 0.5
CCCC[n+]1ccn(-c2nc3ccccc3nc2[N-]S(=O)(=O)c2ccc(C)cc2)c1 | 0.3 | -1 | 72* | 25 | 9 | 0.7
CCCCC(CC)C(=O)NCCc1ccc(S(N)(=O)=O)cc1 (stereo unspecified) | 0.4 | -5 | 59* | 9 | 19 | 0.9
Nc1nonc1-c1nc2ccccc2n1Cc1ccc(F)cc1Cl | 0.9 | 11 | 12 | 25 | 4 | 0.8
Cc1ccc(N2C(=O)N(CC(=O)NCc3ccc(Cl)cc3)C(=O)C2C)cc1 (stereo unspecified) | 0.8 | 17 | 22 | 74* | 5 | 0.3
CCOC(=O)c1c(C)oc2c1c1c(c3ccccc32)OCN(Cc2cccnc2)C1 | 0.5 | 35* | 54* | 46 | 9 | 0.5
SMILES | CYP2C9 activ | PostGolgi ctrl | CYP2C9 inhib | CYP2C19 inhib | PostGolgi yeast | CYP2C19 activ
Cn1c(=O)n(Cc2ccccc2)c(=O)c2c1nc1n2CCCN1CCc1ccccc1 | 0.7 | 27 | 33 | 58* | -2 | 0.4
CCCC(=O)Nc1nc(-c2ccc(OC)cc2)cs1 | 0 | 20 | 96* | 64* | -3 | 0.4
O=C(C1CCCO1)N1CCN(c2c3c(nc4cc(-c5ccc(F)cc5)nn24)CCC3)CC1 (stereo unspecified) | 0.8 | 19 | 21 | 15 | -2 | 0.9
CN(C)CCCNCCCNC(=O)/C(=N\O)c1ccccn1 | · | 1 | · | · | 2 | ·
O=C(NC1C=CS(=O)(=O)C1)c1sc2ccccc2c1Cl (stereo unspecified) | 1.6 | 1 | -64 | -19 | 0 | 1.2
CCCOc1c(Cl)cc(/C=N/O)cc1OCC | 0.7 | 30 | 34 | 32 | 2 | 0.7
CC(C)C(=O)Nc1ccc(Nc2ccccc2)cc1 | 0.4 | -7 | 55* | 55* | -3 | 0.5
CCOC(=O)N1CCC(N2CCN(c3cc(C)ccc3C)CC2)CC1 | 1 | 1 | 1 | 8 | 3 | 0.9
COC(=O)c1c(NC(=O)CN2CCN(Cc3ccc4c(c3)OCO4)CC2)sc(C)c1C | 0.3 | 15 | 71* | 50* | -10 | 0.5
O=C(OCc1nc2ccccc2s1)c1cccc(S(=O)(=O)N2CCOCC2)c1 | 0.4 | -5 | 65* | 60* | 1 | 0.4
COc1ccc(-c2noc(CCC(=O)NCC3CCN(Cc4cccc(C)c4)CC3)n2)cc1 | 0.8 | 3 | 23 | 16 | -3 | 0.8
O=C(CN1C(=O)NC2(CCCCCC2)C1=O)N1CCN(S(=O)(=O)c2ccc(Cl)cc2)CC1 | 0.9 | 0 | 10 | 8 | 3 | 0.9
CCOC(=O)c1sc(NC(=O)c2cccnc2)c(C#N)c1C | 0.1 | -2 | 94* | -4 | -6 | 1
Cn1c(N)c(C(=O)CSc2nc(N)cc(=O)[nH]2)c(=O)n(C)c1=O | 0.9 | 3 | 8 | 11 | -2 | 0.9
O=c1cc(C(F)(F)C(F)F)oc2ccccc12 | 0.9 | 16 | 11 | -19 | 4 | 1.2
CCn1nc(C)c(NS(=O)(=O)c2ccccc2)c1C | 0.9 | 7 | 11 | 85* | 3 | 0.2
Cc1onc(-c2c(F)cccc2Cl)c1C(=O)OCN1C(=O)c2ccccc2C1=O | 0.6 | 5 | 42 | 56* | -3 | 0.4
COC(=O)[C@H](Cc1ccccc1)NC(=O)N1CCN(Cc2ccccc2)CC1 | 1.1 | 7 | -8 | 10 | 3 | 0.9
O=C(O)/C=C\C(=O)Nc1ccccc1C#Cc1ccccc1 | 0.4 | 1 | 62* | 3 | 0 | 1
Cc1cc(C(C)(C)C)oc1C(=O)N(CC(=O)NC1CCCC1)Cc1ccccc1 | 1 | 53* | -2 | -10 | 32* | 1.1
CC(C)C(c1nnnn1Cc1ccc(F)cc1)N1CCN(Cc2ccc3c(c2)OCO3)CC1 (stereo unspecified) | 0.3 | 23 | 72* | 87* | -4 | 0.1
COC(=O)C1(C(=O)OC)NOC2C(=O)N(c3ccc(Cl)cc3Cl)C(=O)C21 (stereo unspecified) | 1.1 | -1 | -7 | 4 | 14 | 1
O=C(CN(c1ccc(Cl)cc1)S(=O)(=O)c1ccccc1)N1CCN(c2ccccc2)CC1 | 0.1 | 21 | 92* | 97* | 3 | 0
Oc1ccccc1-c1cc(C(F)(F)C(F)F)nc(-c2ccccc2)n1 | 1 | -2 | 5 | 3 | 10 | 1
O=C(NCc1ccccn1)c1ccc(COc2ccc(Cl)cc2)o1 | 0.9 | 10 | 5 | 8 | -2 | 0.9
